Consider 85 compounds from PubChem BioAssay AID504652 (National Center for Advancing Translational Sciences (NCATS), 2011).

Structures are written as SMILES. “And” between values parts separate entries of the source, which are not always exact repeats. Identical values can stand only once. Out of some 360,000 compounds screened, about 11,000 (3.1%) were called active. No stated cut-off is given here; in the data, active means activity change below about -30%; inactive means the rest. The sample as a whole holds a higher share of actives than the screen did. The source holds several records for some structures; these can differ, active in one and inactive in another.
On the % scale 0 is the no-effect control and ±100 the full control effect.

D(1A) dopamine receptor (Homo sapiens), sequence (P21728 whole entry, looked up): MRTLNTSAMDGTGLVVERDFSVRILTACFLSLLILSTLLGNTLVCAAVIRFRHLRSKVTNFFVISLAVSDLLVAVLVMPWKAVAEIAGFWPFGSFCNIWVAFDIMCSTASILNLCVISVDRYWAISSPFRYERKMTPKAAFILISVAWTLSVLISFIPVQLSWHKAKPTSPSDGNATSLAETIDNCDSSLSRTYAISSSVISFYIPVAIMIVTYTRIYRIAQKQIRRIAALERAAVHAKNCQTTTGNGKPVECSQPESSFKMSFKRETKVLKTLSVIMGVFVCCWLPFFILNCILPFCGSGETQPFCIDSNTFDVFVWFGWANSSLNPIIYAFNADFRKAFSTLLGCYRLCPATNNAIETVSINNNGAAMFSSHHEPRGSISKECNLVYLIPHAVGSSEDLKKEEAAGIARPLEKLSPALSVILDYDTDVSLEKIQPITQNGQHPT

The target in the experiment is D(1A) dopamine receptor (Homo sapiens) (UniProt P21728). Description: Antagonist of Human D 1 Dopamine Receptor: qHTS. Particulars: HEK293 TREx D1 cells, calcium flux, dopamine EC80; at 10 µM; stronger effect = lower value. The text has this:
Dopamine receptors (DARs) are involved in the etiology and/or therapy of a number of neuropsychiatric and endocrine disorders. For instance, all receptor-based antiparkinsonian drugs work via stimulating the […] DAR subtype whereas all FDA-approved antipsychotic agents are antagonists of this receptor. […] There are three different types of allosteric modulators that we are seeking, two of which will stimulate or augment receptor signaling, allosteric agonists and potentiators, while the third, allosteric antagonists, will attenuate receptor signaling. The present primary screening assay measures compound antagonism after an EC80 addition of dopamine by tracking calcium flux in a […], inducible Hek293 Trex D1 cell line. NIH Chemical Genomics Center [NCGC] NIH Molecular Libraries Probe Centers Network [MLPCN] MLPCN Grant: NS064831-01 Assay Submitter (PI): David Sibley
Freshly passaged cells are plated in 1536 well black, clear bottom plates at a density of 4000 cells/well in 3 ul of complete media containing 1x tetracycline inducer. After an overnight incubation at 30 C in 5% CO2, cells are loaded with 2 ul of the no wash Calcium Assay Kit (ABD Bioquest) and incubated at room temperature for 30 to 90 minutes. Agonist read: A 10 cycle (1 second/cycle) baseline measurement is taken and then the FDSS online 1536 pintool delivers 23 nl of compound library (as well as dopamine controls) to the plate. The plate is measured for kinetically at 1 cycle/sec for 180 seconds. Following the 180 second read, 1 ul of an EC80 (negative modulation assay) is delivered by an onboard pipette head. Measurements are taken kinetically for an additional 180 seconds.
In general terms: qHTS replaces the single test concentration by a dilution series.
`Cc1ccc(CNC(=O)c2c(O)nc3c(C)cccn3c2=O)cc1`: the activity change, negative = inhibition was 16.2% (inactive).
For the compound `CCOc1cc(C(=O)NCCc2csc3nc(-c4ccc(C)cc4)nn23)cc(OCC)c1OCC`, the activity change, negative = inhibition was 3.63% (inactive).
For the compound `Cc1ccc(S(=O)(=O)c2nnn3c2nc(N2CCN(c4ccccc4F)CC2)c2cc(Cl)ccc23)cc1C`, the activity change, negative = inhibition is -0.0376% (inactive).
On to `COc1cc(NC(=O)c2ccc(-c3csc(C)n3)cc2)c(OC)cc1Cl`, for which the activity change, negative = inhibition was -3.88% (inactive).
For the compound `COc1cccc(-c2ccc(SCC(=O)N3CCN(c4ccccc4)CC3)nn2)c1`, the activity change, negative = inhibition was 3.13% (inactive).
Turning to `C/C=C/c1ccc(OCC(=O)OCC(=O)Nc2c(C)nn(-c3ccccc3)c2C)c(OC)c1`, the activity change, negative = inhibition is -92.1% (active).
Turning to `Cc1ccc(-c2cn3c(n2)sc2cc(C(=O)NCCCc4ccccc4)ccc23)cc1`, the activity change, negative = inhibition is 7% (inactive).
On to `COCCn1c(=O)[nH]c(=O)c2cc(C(=O)c3cc(OC)ccc3O)cnc21`, for which the activity change, negative = inhibition is 12.3% (inactive).
`Cc1ccc(S(=O)(=O)N2CC(=O)Nc3ccccc32)cc1C`: the activity change, negative = inhibition was 7.51% (inactive).
In the case of `CCOc1ccc(C2C(=O)N(C3CCCCC3)CC(=O)N2CCC2=CCCCC2)cc1OC` (stereo not given) it was 39.1% (inactive).
On to `Cc1ccccc1C(=O)Nc1sc2c(c1C(=O)N1CCC(C)CC1)CCCC2`, for which the activity change, negative = inhibition is 5.36% (inactive).
For `CCOC(=O)c1ccc(NC(=O)Cn2c(=O)cc(C)c3c(C)nn(-c4cccc(F)c4)c32)cc1`, the activity change, negative = inhibition is -13.3% (inactive).
As for `CCC(=O)N1c2ccccc2CC1C(=O)N1CCN(c2cccc(OC)c2)CC1` (stereo not given), the activity change, negative = inhibition is -5.92% (inactive).
On to `CCC1SC2=NCCN2C1(O)c1ccc(Cl)cc1` (stereo not given), for which the activity change, negative = inhibition was -31.5% (active).
In the case of `c1ccc(C2CNCc3c2ccc2ccccc32)cc1` (stereo not given), the activity change, negative = inhibition is -39.2% (active).
In the case of `CCOC(=O)c1c(NC(=O)c2ccc(S(=O)(=O)N(C)CC3CCCO3)cc2)sc2c1CC(C)(C)NC2(C)C` (stereo not given) it was -2.75% (inactive); in that of `Cc1ccc(C(=O)OCC(=O)N2CC(C)CC(C)C2)cc1S(=O)(=O)N1CCCCC1` (stereo not given), -14.5% (inactive); in that of `Nn1c(SCC(=O)NC(=O)NC2CCCC2)nnc1-c1ccccc1F`, -31.8% (active).
Turning to `CC1CCN(c2nc3ccc(C(=O)N4CCN(c5ccccc5)CC4)cc3s2)CC1`, the activity change, negative = inhibition was 4.36% (inactive).
For the compound `CCC1(C)Cc2c(sc3[nH]c(=S)n(Cc4ccccc4)c(=O)c23)CO1` (stereo not given), the activity change, negative = inhibition was -1.45% (inactive).
`CC(C)C(=O)Nc1cccc(C(=O)Nc2ccc3c(c2)OCO3)c1`: the activity change, negative = inhibition was -43.1% (active).
For the compound `CC(=O)N1CCc2cc(S(=O)(=O)NC(Cc3ccccc3)C(=O)NCc3ccc(C)cc3)ccc21` (stereo not given), the activity change, negative = inhibition is 7.72% (inactive).
For `Cc1nc(CNS(=O)(=O)c2ccc(Oc3ccccc3)cc2)cs1`, the activity change, negative = inhibition is -42.6% (active).
With `COc1cc(C(=O)OCc2ccc([N+](=O)[O-])cc2)cc(OC)c1OC`, the activity change, negative = inhibition was -36.8% (active).
In the case of `Cc1csc(NC(=O)C2=COCCO2)n1`, the activity change, negative = inhibition was -2.15% (inactive).
On to `CCN(c1ccccc1)S(=O)(=O)c1cc(C(=O)NCc2ccccn2)ccc1C`, for which the activity change, negative = inhibition was -89.3% (active).
As to `NS(=O)(=O)c1ccc(Nc2nc(-c3ccccc3)cs2)cc1`, the activity change, negative = inhibition was -31.8% (active).
For `CCN(c1ncnc2c1cnn2-c1ccc(C)cc1)C1CCCCC1` the value was 13.5% (inactive).
In the case of `Cc1cccc2c1-c1sc(C(=O)Nc3ccc(F)cc3F)cc1CO2` it was -14.5% (inactive).
Regarding `Cc1cccc(C(=O)N2c3nc(-c4ccco4)nn3C3(CCCCC3)[C@@H]3CCCC[C@@H]32)c1`, the activity change, negative = inhibition was 4.44% (inactive).
For `CCOC(=O)C1=C(c2ccccc2)Nc2ncnn2C1c1ccc(Cl)cc1` (stereo not given) the value was 6.82% (inactive); for `Cc1ccc(C(=O)Nc2ccc(C(=O)O)cc2)cc1S(=O)(=O)Nc1ccccc1`, 1% (inactive); for `O=S(=O)(Nc1ccccc1)c1ccc(NS(=O)(=O)c2cccs2)cc1`, -3.97% (inactive).
As for `O=c1c2ccccc2n(Cc2cccc(Cl)c2)c(=O)n1Cc1ccccc1`, the activity change, negative = inhibition is -3.55% (inactive).
In the case of `CC(=O)c1cc(C#N)c(SCC(=O)Nc2nccs2)nc1C` it was 2.32% (inactive).
For `COc1cccc2cc(-c3nc(Cl)c4c5c(sc4n3)CC(C)CC5)c(=O)oc12` (stereo not given) the value was 7.27% (inactive).
For `CCOc1ccc(-c2cc3nc(C4CCN(C(=O)OC(C)(C)C)CC4)c(C(=O)Nc4cccc(CC)c4)cn3n2)cc1`, the activity change, negative = inhibition is 2.76% (inactive).
Regarding `CC(=O)c1ccc(NC(=O)CSc2nc(-c3ccccc3F)nc3c2c(=O)n(C)c(=O)n3C)cc1`, the activity change, negative = inhibition was -0.158% (inactive).
For `Cc1cccc(NC(=O)CSc2nc3c([nH]c4ccccc43)c(=O)n2-c2cc(C)cc(C)c2)c1` the value was 23.9% (inactive); for `O=C(CCC1N=C2c3ccccc3N=C(SCc3ccccc3F)N2C1=O)NCCc1ccccc1` (stereo not given), 14.5% (inactive); for `O=C(CSc1n[nH]c(-c2ccccc2)n1)N1CCCCC1`, -15.7% (inactive).
As for `Cc1cccc(CC(=O)Nc2c3c(nn2-c2cccc(Cl)c2)CS(=O)C3)c1` (stereo not given), the activity change, negative = inhibition was -0.884% (inactive).
For `Cc1cc(C)nc(NC(=O)/C=C/c2ccc(Cl)cc2)n1` the value was 4.01% (inactive); for `Fc1ccc(CSc2nc(NCc3ccccc3)c3ccccc3n2)cc1`, 21.1% (inactive).
Turning to `CCc1ccccc1NC(=O)Cc1ccc(NC(=O)N2CCCCc3ccccc32)cc1`, the activity change, negative = inhibition was -2.99% (inactive).
For the compound `COc1ccc(C2CC(=O)NC(=O)C2)cc1`, the activity change, negative = inhibition is 6.98% (inactive).
In the case of `COc1nc(Oc2ccc(=O)n(C)n2)nc(N(C)C)n1` it was -8.41% (inactive); in that of `COc1ccc(OC)c(S(=O)(=O)Nc2c(C)nn(C)c2C)c1`, 2.31% (inactive).
In the case of `COC(=O)c1ccc(COc2cc([N+](=O)[O-])cc3cccnc23)cc1` it was -0.242% (inactive); in that of `CC(=O)c1cccc(NC(=S)N2CCCC2)c1`, -8.06% (inactive); in that of `CCOC(=O)C1CCC(CN(Cc2ccc(OC)cc2)S(=O)(=O)c2ccc(F)c(C(=O)Nc3cc(C)ccc3C)c2)CC1` (stereo not given), 15.6% (inactive).
In the case of `CCOC(=O)c1cccc(NC(=O)C(Cc2ccccc2)NS(=O)(=O)c2cccc3nsnc23)c1` (stereo not given), the activity change, negative = inhibition was -3.2% (inactive).
As to `O=C(Nc1ccc([N+](=O)[O-])cc1)C1(c2ccccc2)CCOCC1`, the activity change, negative = inhibition was -11.2% (inactive).
For `Cn1c(Cn2nnc3ccccc32)nnc1SCC(=O)c1ccccc1F` the value was -30.4% (active); for `NC(=O)C1(C(N)=O)OC1c1ccc(Cl)cc1Cl` (stereo not given), -18.1% (inactive); for `CCN(C(=O)CSc1nnc(-c2ccncc2)o1)c1ccccc1`, -3.41% (inactive).
With `COc1cc(NC(=O)C2=CC(c3ccc(C)cc3)=NS(=O)(=O)N2C)cc(OC)c1OC`, the activity change, negative = inhibition was -12.9% (inactive).
Take `Cc1cccc(N2CCN(C3=C(c4ccccc4)C(=O)c4ccccc43)CC2)c1C`: the activity change, negative = inhibition is 18% (inactive).
`CCCNC(=O)C1CCN(c2nc3ccc(C)cc3[nH]2)CC1`: the activity change, negative = inhibition was 2.03% (inactive).
For `COc1ccccc1CNC(=O)C1CCN(c2nc3ccccc3o2)CC1`, the activity change, negative = inhibition was 15.4% (inactive).
Regarding `COc1cccc(COC(=O)C2CCN(S(=O)(=O)c3cccs3)CC2)c1OC`, the activity change, negative = inhibition was -15.5% (inactive).
As for `Cn1nc(-c2ccccc2)c(CO)c1Sc1ccccc1`, the activity change, negative = inhibition was -64.5% (active).
For `CCc1ccc(Nc2nn3c(=O)c4cc5c(cc4nc3s2)OCO5)cc1` the value was 7.15% (inactive); for `CN(CC(=O)NCC(c1ccccc1)N1CCCC1)S(=O)(=O)c1ccc(Cl)cc1` (stereo not given), 12.1% (inactive); for `CC(Nc1nc(C(F)(F)F)nc2ccccc12)c1cccs1` (stereo not given), -20.1% (inactive).
For `Cc1[nH]n(C)c(=O)c1C(=O)c1c(-c2c(Cl)cccc2Cl)noc1C` the value was -9.05% (inactive).
In the case of `Oc1c(C(c2ccccn2)N2CCOCC2)ccc2cccnc12` (stereo not given), the activity change, negative = inhibition was -33.9% (active).
As for `CC1(C)NC(=O)N(CCOc2cccc(Oc3ccccc3)c2)C1=O`, the activity change, negative = inhibition is 1.02% (inactive).
As for `Cc1cccc(NC(=O)c2ccc(F)c(S(=O)(=O)N(C)C3CCCCC3)c2)c1`, the activity change, negative = inhibition is 4.16% (inactive).
As for `OCCC1CN(Cc2ccc(Oc3ncccn3)cc2)CCN1CCc1ccccc1` (stereo not given), the activity change, negative = inhibition is -6.31% (inactive).
For `O=C1OC(OC(=O)c2ccccc2Br)C(N2CCOCC2)=C1Cl` (stereo not given) the value was 6.42% (inactive).
With `O=C(CSc1nccn1Cc1ccc(F)cc1)NCc1ccccc1`, the activity change, negative = inhibition was 9.06% (inactive).
For the compound `COc1ccccc1Nc1c2c(nc3ccc(NC(=O)/C=C/c4cc(OC)c(OC)c(OC)c4)cc13)CCCC2`, the activity change, negative = inhibition was 3.33% (inactive).
In the case of `COC(=O)C1=C(C(=O)OC)[C@@H]2N(C)c3ccccc3[C@@]23C[C@@H](C(=O)OC)N(C(C)=O)C3=N1`, the activity change, negative = inhibition was -45.5% (active).
For the compound `O=c1cc(CSc2ncn[nH]2)[nH]c2ccc(F)cc12`, the activity change, negative = inhibition is 10.4% (inactive).
In the case of `O=C1C(F)N([S+](=O)([O-])c2ccc3c(c2)OCCO3)CCN1[S+](=O)([O-])c1c(F)cccc1F` (stereo not given), the activity change, negative = inhibition was -5.38% (inactive).
Consider `O=C(NC1CCN(Cc2ccccc2)CC1)c1cc(Br)c(Br)[nH]1`, for which the activity change, negative = inhibition is -71.3% (active).
For `COc1cccc(N2C(=O)CN(Cc3ccccc3)C2=S)c1` the value was 1.81% (inactive).
As for `CNc1nnc(-c2ccco2)s1`, the activity change, negative = inhibition is -6.48% (inactive).
Consider `CCSc1ccccc1C(=O)Nc1ccc2c(c1)OCO2`, for which the activity change, negative = inhibition is 10% (inactive).
Regarding `Cn1c(=O)c(=O)n(C)c2cc(S(=O)(=O)NCCc3ccccc3)ccc21`, the activity change, negative = inhibition was -4.68% (inactive).
As to `Cc1ccc(C)c(N2C(=O)N(Cc3c(F)cccc3Cl)c3ccccc3S2(=O)=O)c1`, the activity change, negative = inhibition is -19.3% (inactive).
In the case of `Cc1c(NC(=O)CCCOc2ccccc2)cccc1[N+](=O)[O-]` it was 0.202% (inactive); in that of `CCn1c(C)c(C)c2cc(C(=O)N3CCN(c4cccc(C)c4C)CC3)ccc21`, 25% (inactive) and -43.2% (active).
With `Cc1cccc2c1cnn2C(=O)CCC(=O)NC1CCCCC1`, the activity change, negative = inhibition was 11.5% (inactive).
